PubChem BioAssay (NCATS)
Values joined by “and” are separate entries in the source; they are usually repeats but may differ in a detail not shown here. Equal values may be shown once. Results filed as inconclusive are left out. Values without a mark were called inactive. Active and inactive are the calls of the source. The call rests on the fitted dose curve; in most records, active means well fitted curve in the direction sought with a large enough effect; inconclusive means small, poorly fitted or top-dose-only effect, or another doubt; inactive means no such curve, though single readings can be large; an effect the other way counts as inactive or inconclusive.

Tests used:
[1] = biological target: Cellular tumor antigen p53 (Homo sapiens) (UniProt P04637); assay: Primary qHTS for small molecule compounds that upregulate eGFP-tagged delta133p53alpha (in N-terminal) cells. (AID 2060322); details: NCI-H358 eGFP-delta133p53alpha fluorescence, 24 h; activation: stronger effect = higher value; further: nearly all actives have a fitted effect of over 75% in size; further: potency means the concentration at half of the fitted maximal effect;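 on activation: 0% = DMSO vehicle and 100% = reference activator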
Chain of Cellular tumor antigen p53 (Homo sapiens) (P04637 whole entry, looked up): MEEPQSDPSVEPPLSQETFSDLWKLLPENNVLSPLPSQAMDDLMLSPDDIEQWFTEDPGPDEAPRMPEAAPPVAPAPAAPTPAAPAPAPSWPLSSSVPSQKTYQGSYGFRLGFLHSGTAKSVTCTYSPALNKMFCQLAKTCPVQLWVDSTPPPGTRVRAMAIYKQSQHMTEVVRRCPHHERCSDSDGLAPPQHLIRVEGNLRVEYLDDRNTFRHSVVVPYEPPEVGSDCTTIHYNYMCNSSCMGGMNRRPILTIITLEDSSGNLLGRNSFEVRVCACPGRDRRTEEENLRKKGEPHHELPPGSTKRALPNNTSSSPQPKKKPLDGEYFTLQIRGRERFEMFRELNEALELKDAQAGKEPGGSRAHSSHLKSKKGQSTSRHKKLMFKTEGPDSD
Method in brief: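 NCI-H358 cells pre-induced 24 h with 10 ng/ml doxycycline to express N-terminal eGFP-delta133p53alpha, then dosed 24 h at 37C without doxycycline; fixed, Hoechst-stained, GFP intensity by laser scanning cytometry, normalized to DMSO (0%) and 57.5 uM 5-azacytidine (100%).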

[2] = qHTS for Inhibitors of the Aldehyde Dehydrogenase Family (ALDH1A2, ALDH1A3, ALDH2, ALDH3A1) (AID 2061307); details: ALDH inhibition qHTS; series mostly up to 50.3 µM; further: nearly all actives have a fitted effect of over 50% in size; on Potency: test system not described further here; potency means the concentration at half of the fitted maximal effect; on activity change, negative = inhibition: on the % scale 0 is the no-effect control and ±100 the full control effect
[3] = biological target: Aldehyde dehydrogenase, mitochondrial (Homo sapiens) (UniProt P05091); assay: qHTS for Inhibitors of the Aldehyde Dehydrogenase Family (ALDH2) Primary screen (AID 2061308); details: ALDH2 enzyme inhibition qHTS, 1536-well; series mostly up to 56 µM; further: nearly all actives have a fitted effect of over 55% in size; further: potency means the concentration at half of the fitted maximal effect;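 on activity change, negative = inhibition: plate controls were vehicle for no effect and reference inhibitor for full effect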
[4] = biological target: Aldehyde dehydrogenase 1A1 (Homo sapiens) (UniProt P00352); assay: qHTS for Inhibitors of the Aldehyde Dehydrogenase Family (ALDH1A1) Confirmatory screens (AID 2061316); details: ALDH inhibition qHTS; series mostly up to 47.3 µM; further: nearly all actives have a fitted effect of over 65% in size; further: potency means the concentration at half of the fitted maximal effect; on activity change, negative = inhibition: on the % scale 0 is the no-effect control and ±100 the full control effect
[5] = biological target: Retinaldehyde dehydrogenase 3 (Homo sapiens) (UniProt P47895); assay: qHTS for Inhibitors of the Aldehyde Dehydrogenase Family (ALDH1A3) Confirmatory screens (AID 2061311); details: ALDH inhibition qHTS; series mostly up to 46 µM; further: nearly all actives have a fitted effect of over 60% in size; further: potency means the concentration at half of the fitted maximal effect; on activity change, negative = inhibition: on the % scale 0 is the no-effect control and ±100 the full control effect
[6] = biological target: Retinal dehydrogenase 2 (Homo sapiens) (UniProt O94788); assay: qHTS for Inhibitors of the Aldehyde Dehydrogenase Family (ALDH1A2) Confirmation screens (AID 2061314); details: ALDH1A2 enzyme inhibition qHTS confirmation; series mostly up to 45.9 µM; further: nearly all actives have a fitted effect of over 65% in size; further: potency means the concentration at half of the fitted maximal effect
[7] = biological target: Retinaldehyde dehydrogenase 3 (Homo sapiens) (UniProt P47895); assay: qHTS for Inhibitors of the Aldehyde Dehydrogenase Family (ALDH1A3) Primary screen (AID 2061315); details: ALDH inhibition qHTS; series mostly up to 56 µM; further: potency means the concentration at half of the fitted maximal effect;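 on activity change, negative = inhibition: plate controls were DMSO vehicle for no effect and reference inhibitor for full effect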
[8] = BET inhibitor-based combinations targeting novel dependencies in MECOM-rearranged (r) AML: MV-4-11 cell line (AID 2202233); details: MV-4-11 AML viability, CellTiter-Glo luminescence, 48 h; series mostly up to 46 µM; further: nearly all actives have a fitted effect of over 45% in size; further: potency means the concentration at half of the fitted maximal effect
Method in brief: (§1)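 First, 500 cells per well were seeded; next, drugs were pinned as 11-point doses; then plates sat 48 hr in the incubator; finally CellTiter-Glo was added and luminescence read, with AUC and Z-AUC computed.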

[9] = BET inhibitor-based combinations targeting novel dependencies in MECOM-rearranged (r) AML: HNT-34 cell line (AID 2202234); details: HNT-34 AML viability, CellTiter-Glo luminescence, 48 h; series mostly up to 46 µM; further: nearly all actives have a fitted effect of over 35% in size; further: potency means the concentration at half of the fitted maximal effect
Method in brief: as §1

[10] = BET inhibitor-based combinations targeting novel dependencies in MECOM-rearranged (r) AML: AML-191 cell line (AID 2202236; further: nearly all actives have a fitted effect of over 35% in size; further: potency means the concentration at half of the fitted maximal effect); details: AML-191 viability, CellTiter-Glo luminescence, 48 h; series mostly up to 46 µM
Method in brief: (§2)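 Each compound was tested at eleven concentrations on cells seeded at 500/well. After two days' incubation, ATP-based luminescence reported viability; responses relative to DMSO and blank wells yielded AUC and cell-line-centred Z-AUC.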

[11] = biological target: Retinaldehyde dehydrogenase 3 (Homo sapiens) (UniProt P47895); assay: qHTS for Inhibitors of the Aldehyde Dehydrogenase Family (ALDH1A3) Validation screen (AID 2061312); details: ALDH1A3 enzyme inhibition qHTS validation, fluorescence; series mostly up to 84.7 µM; further: nearly all actives have a fitted effect of over 45% in size; further: potency means the concentration at half of the fitted maximal effect; on activity change, negative = inhibition: on the % scale 0 is the no-effect control and ±100 the full control effect
[12] = BET inhibitor-based combinations targeting novel dependencies in MECOM-rearranged (r) AML: UCSD-AML1 cell line (AID 2202235); details: UCSD-AML1 AML cells viability, CellTiter-Glo, 48 h; series mostly up to 46 µM; further: nearly all actives have a fitted effect of over 40% in size; further: potency means the concentration at half of the fitted maximal effect
Method in brief: as §1

[13] = BET inhibitor-based combinations targeting novel dependencies in MECOM-rearranged (r) AML: SET-2 cell line (AID 2202231); details: SET-2 AML cells viability, CellTiter-Glo luminescence, 48 h; viability: stronger effect = lower value, concentration not given here;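 further: plate controls were DMSO treated cells for no effect and wells without cells for full effect; nearly all actives have a fitted effect of over 35% in size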
Method in brief: as §2

[14] = BET inhibitor-based combinations targeting novel dependencies in MECOM-rearranged (r) AML: OCI-AML3 cell line (AID 2202232); details: CellTiter-Glo luminescence, 48 h; Potency: OCI-AML3 viability; series mostly up to 46 µM;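 further: plate controls were DMSO vehicle wells for no effect and wells without cells for full effect; nearly all actives have a fitted effect of over 35% in size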
Method in brief: as §2

[15] = BET inhibitor-based combinations targeting novel dependencies in MECOM-rearranged (r) AML: AML-194 cell line (AID 2202237;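 further: plate controls were vehicle wells for no effect and wells without cells for full effect; nearly all actives have a fitted effect of over 40% in size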); details: AML-194 (MECOM-r AML) viability, CellTiter-Glo, 48 h; series mostly up to 46 µM
Method in brief: as §2

CC(NC(=O)CC(=O)O)c1nc2ccccc2c(=O)[nH]1 (stereo not drawn)
activation [1]: -5.36%
Potency [2]: inactive
Potency [3]: inactive
Potency [4]: 1.27 µM (active)

COc1ccc(CNC(=O)Nc2ncc([N+](=O)[O-])s2)cc1
Potency [1]: 33.8 µM (active)
Potency [2]: 3.16 µM (active)
Potency [3]: inactive
Potency [5]: 14.2 µM (active)
Potency [6]: 12.7 µM (active)
Potency [7]: inactive
Potency [8]: 18.6 µM (active)
Potency [9]: 20.9 µM (active)
Potency [10]: 23.5 µM (active)

COc1ccc2c(OC)c3ccoc3nc2c1OC
activation [1]: -3.05%
Potency [2]: 28.2 µM (active)
Potency [3]: inactive
Potency [5]: 4 µM (active)
Potency [6]: 0.896 µM (active)
Potency [4]: 2.83 µM (active)

O=C(O)c1cc(-c2c(-c3ccccc3)nn3ccccc23)n[nH]c1=O
activation [1]: -0.333%
Potency [2]: inactive
Potency [3]: inactive
Potency [7]: inactive

Cc1cc(Nc2ccc(NC(=O)c3ccc(Nc4ccnc5ccccc45)cc3)cc2)nc(N)n1
Potency [1]: 10.9 µM (active)
Potency [2]: inactive
Potency [3]: inactive
Potency [11]: inactive
Potency [7]: inactive

CC(C)c1ccc2c(c1)CCC1[C@](C)(C(=O)O)CCC[C@]21C (stereo partly drawn)
activation [1]: 9.82%
Potency [2]: inactive
Potency [5]: inactive
Potency [7]: inactive
Potency [4]: inactive

Cc1cc(N2CCOCC2)cc2[nH]c(-c3c(NC[C@@H](O)c4cccc(Cl)c4)cc[nH]c3=O)nc12
Potency [1]: 21.7 µM (active) and 23.9 µM (active)
Potency [2]: inactive
Potency [3]: inactive
Potency [11]: inactive
Potency [7]: inactive
Potency [9]: 7.42 µM (active)
Potency [12]: 0.296 µM (active)
Potency [10]: 0.59 µM (active)

O=C(NCc1ccc(S(=O)(=O)c2cc(F)cc(F)c2)cc1)c1ccc2nccn2c1
activation [1]: 17.2%
Potency [2]: 10.1 µM (active)
Potency [3]: inactive
Potency [11]: inactive
Potency [6]: inactive
Potency [7]: inactive
Potency [4]: 11.3 µM (active)

Clc1ccc2ncc(-c3cccc(NC4CNC4)n3)n2c1
activation [1]: 11%
Potency [2]: inactive
Potency [3]: inactive
Potency [5]: inactive
Potency [7]: inactive
viability [13]: 115%
Potency [14]: inactive
Potency [8]: inactive
Potency [9]: inactive
Potency [10]: inactive
Potency [15]: inactive

CCOC(=O)c1cnn(-c2ccc(NC(=O)C(Cl)=C(Cl)Cl)cc2)c1C(F)(F)F
Potency [1]: 19 µM (active)
Potency [2]: 4.47 µM (active)
Potency [3]: 4.47 µM (active)
Potency [5]: 7.08 µM (active)
Potency [6]: 0.634 µM (active)
Potency [7]: inactive
Potency [4]: 4 µM (active)

O=C(O)c1ccccc1C(=O)Nc1ccc(-c2ccccc2)cc1
activation [1]: -8.49% and 5.67%
Potency [2]: inactive
Potency [3]: inactive
activity change, negative = inhibition [5]: -21.1% [at 0.0073 µM]
Potency [6]: 10.1 µM (active)
Potency [7]: inactive
viability [13]: 116%
Potency [8]: inactive
Potency [9]: inactive
Potency [12]: inactive
Potency [10]: inactive
Potency [15]: inactive

COc1ccc(CCO[C@@H]2O[C@H](CO[C@H]3OC[C@](O)(CO)[C@H]3O)[C@@H](OC(=O)/C=C/c3ccc(O)c(O)c3)[C@H](O[C@@H]3O[C@@H](C)[C@H](O)[C@@H](O)[C@H]3O)[C@H]2O)cc1OC
activation [1]: 16%
Potency [2]: inactive
Potency [3]: inactive
Potency [6]: inactive

Cc1onc(-c2ccccc2)c1C(=O)N[C@@H]1C(=O)N2[C@@H]1SC(C)(C)[C@@H]2C(=O)O
activation [1]: -0.333% and 17%
Potency [2]: inactive
Potency [3]: inactive
Potency [7]: inactive

OC[C@H]1O[C@@H](Oc2ccc(O)c3cccc(O)c23)[C@H](O)[C@@H](O)[C@@H]1O
activation [1]: -13%
Potency [2]: 7.83 µM (active)
Potency [5]: 0.985 µM (active)
Potency [6]: 2.47 µM (active)
Potency [7]: 1.78 µM (active)

OCC1OC(Oc2cc(O)cc(/C=C/c3ccc(OC4OC(CO)C(O)C(O)C4O)cc3O)c2)C(O)C(O)C1O (stereo not drawn)
activation [1]: -9.16%
Potency [2]: 10 µM (active)
Potency [3]: inactive
Potency [7]: 4.47 µM (active)

Oc1ccc(O)cc1
activation [1]: 17.5% and -0.402%
Potency [2]: 11.3 µM (active)
Potency [5]: 4.49 µM (active)
Potency [11]: 0.794 µM (active)
Potency [4]: 11.3 µM (active)

NC(=Nc1ccc(CCNCc2cccc(Cl)c2)cc1)c1cccs1
activation [1]: -11.9%
Potency [2]: inactive
Potency [3]: inactive
Potency [7]: inactive

CN(C)c1ccc(NC(=O)NS(=O)(=O)c2ccc(Cl)cc2)cc1
activation [1]: -1.67%
Potency [2]: 6.34 µM (active)
Potency [5]: 2.83 µM (active)
Potency [6]: 10.1 µM (active)
Potency [4]: 7.98 µM (active)

Cc1cc(C)c2c(N)c(C(=O)NCc3ccc(Cl)cc3)sc2n1
activation [1]: 13.4%
Potency [2]: 1.12 µM (active)
Potency [3]: inactive
Potency [7]: inactive
Potency [4]: 14.2 µM (active)

CC(=O)N[C@@H](CC(=O)O)C(=O)N[C@@H](CCC(=O)O)C(=O)N[C@H](C(=O)N[C@@H](CC(=O)O)C(=O)Nc1ccc2c(C)cc(=O)oc2c1)C(C)C
Potency [1]: 13.5 µM (active)
Potency [2]: inactive
Potency [3]: inactive
Potency [7]: inactive
